Our source for the outcome values is PubChem BioAssay (NCATS).

Each structure is given as a SMILES string. Inconclusive results are not listed. The source made the active and inactive calls. The call rests on the fitted dose curve; in most records, active means well fitted cell-killing curve with a large enough effect; inconclusive means small, poorly fitted or top-dose-only effect; inactive means flat fitted curve, though single readings scatter.

A short description of the assay: Cell Viability - LYMP2-002 (AID 977).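 Further: compound exposure lasted 24 h at 37 °C.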 The note with it: LYMP2-002 lymphoblastoid cell viability, qHTS; series mostly up to 92.2 µM. An excerpt: NIH Chemical Genomics Center [NCGC]
NIH Molecular Libraries Screening Centers Network [MLSCN]
National Institutes of Environmental Health Sciences [NIEHS]
National Toxicology Program [NTP]
We have developed a 1536-well cell-based assay for quantitative high throughput screening (qHTS) against a number of cell lines to determine in vitro cytotoxicity of small molecules. This particular assay uses a human lymphoblastoid cell line (LYMP2-002) purchased from Coriell Institute for Medical Research.
NCGC Assay Protocol Summary:
The CellTiter-Glo luminescent cell viability assay (Promega) is a homogeneous method to measure the number of viable cells in culture. The end point readout of this assay is based on quantitation of intracellular ATP, an indicator of metabolic activity, using the luciferase reaction. Luciferase catalyzes the oxidation of beetle Luciferin to oxyluciferin and light in the presence of ATP. The luminescent signal is proportional to amount of ATP present.
Using the CellTiter-Glo luminescent cell viability assay, the amount of cellular ATP was measured in the lymphoblastoid cell line with complete culture medium following compound treatment for 24 hours. The assay was performed in opaque white Kalypsys 1536-well plates. In the screen, tetraoctylammonium bromide was used as positive control. Library compounds were measured for their ability to cause acute toxicity in the cell line, as reflected by a decrease in intracellular ATP levels, in a concentration-dependent manner. […] AC50 values were determined from concentration-response data modeled with the standard Hill equation.
qHTS protocol for CellTiter Glo lymphoblastoid cellular assay
[Step] [Parameter] [Value] [Description]
1. Reagent; 5 uL; 2500 lymphoblastoid cells/well
2. Time; 5 hr; 37 C incubation
4. Controls; 23 nL; Tetraoctylammonium bromide 6.4pM to 92 uM
5. Time; 24 hr; 37 C incubation
6. Reagent; 5 uL; CellTiter Glo reagent
7. Time; 30 min; Room Temperature
8. Detection; Luminescence; Viewlux plate reader
Keywords: cell viability, cytotoxicity, lymphoblastoid cell line, luminescence, NTPHTS, NTPHTS_NCGC, NIEHS, DSSTox, MLSMR, MLSCN, NIH Roadmap, qHTS, NCGC
`O=c1c(-c2ccc(O)cc2)coc2cc(O)cc(O)c12`: the outcome was inactive.
In the case of `O=c1[nH]cc(F)c(=O)[nH]1` it was “inactive”.
As for `Clc1ccc(C(c2ccccc2Cl)C(Cl)Cl)cc1` (stereo not drawn), the entry is “inactive”; as for `NS(=O)(=O)c1cc2c(cc1Cl)NCNS2(=O)=O`, “inactive”; as for `Cn1c(=O)c2c(ncn2C)n(C)c1=O`, “inactive”.
As for `Cc1cn([C@H]2C=C[C@@H](CO)O2)c(=O)[nH]c1=O`, the entry is “inactive”; as for `CC(C)NCC(O)c1ccc(O)c(O)c1` (stereo not drawn), “inactive”.
As to `COc1ccc2c(c1)c(CC(=O)O)c(C)n2C(=O)c1ccc(Cl)cc1`, the call was inactive.
In the case of `COc1ccc2[nH]cc(CCNC(C)=O)c2c1`, the outcome was inactive.
Turning to `N[C@@H](Cc1c[nH]c2ccc(O)cc12)C(=O)O`, the outcome was inactive.
As for `CCC1(c2ccccc2)C(=O)NCNC1=O`, the entry is “inactive”.
As for `CC(C)C(=O)Nc1ccc([N+](=O)[O-])c(C(F)(F)F)c1`, the entry is “inactive”; as for `Cc1ccc(-c2cc(C(F)(F)F)nn2-c2ccc(S(N)(=O)=O)cc2)cc1`, “inactive”; as for `Nc1ccn([C@H]2CC[C@@H](CO)O2)c(=O)n1`, “inactive”.
In the case of `Nc1c2c(nc3ccccc13)CCCC2` it was “inactive”; in that of `NCCS(=O)(=O)O`, “inactive”.
For `Cn1c(=O)c2[nH]cnc2n(C)c1=O`, the result was inactive.
For the compound `Cc1cn([C@H]2C[C@H](N=[N+]=[N-])[C@@H](CO)O2)c(=O)[nH]c1=O`, the result was inactive.
